# Test results: PubChem BioAssay (NCATS)
# Inconclusive results are not listed. Where a call stands in place of a potency, no number is given. A number with no mark means an inactive call. Calls of active or inactive are those of the source. The call rests on the fitted dose curve; in most records, active means well fitted curve in the direction sought with a large enough effect; inconclusive means small, poorly fitted or top-dose-only effect, or another doubt; inactive means no such curve, though single readings can be large; an effect the other way counts as inactive or inconclusive.
# How the values were obtained:
# CRL-7250 = normal cell line; experiment: Cytotoxic Profiling of Annotated Libraries Using Quantitative High-Throughput Screening (AID 1296008); conditions: Five cell lines viability, CellTiter-Glo ATP luminescence, 48-72 h; max response: hits give low values; further: nearly all actives have a fitted effect of over 60% in size
# Method in brief: (§1)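 Cytotoxicity was measured as CellTiter-Glo ATP luminescence, read after 10 min at room temperature. Compound treatment of the cells lasted 48 or 72 hr at 37 degrees Celsius in a qHTS format.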
# HEK293 = experiment: as above; conditions: Five cell lines viability, CellTiter-Glo ATP luminescence, 48-72 h; max response: hits give low values
# Method in brief: as §1
# HaCat [1] = experiment: as above; conditions: Five cell lines viability, CellTiter-Glo ATP luminescence, 48-72 h; max response: hits give low values
# Method in brief: as §1
# KB-3-1 = experiment: as above; conditions: Five cell lines viability, CellTiter-Glo ATP luminescence, 48-72 h; max response: hits give low values
# Method in brief: as §1
# NIH3T3 [2] = experiment: as above; conditions: Five cell lines viability, CellTiter-Glo ATP luminescence, 48-72 h; max response: hits give low values
# Method in brief: as §1
# HACAT [3] = experiment: qHTS assay to identify novel small-molecules to repurpose for Merkel cell carcinoma treatment (AID 1296009); conditions: MCC and control cell lines, CellTiter-Glo viability, 72 h; at 44.8 µM (top of the series) unless noted; further: nearly all actives have a fitted effect of over 60% in size; further: potency means the concentration at half of the fitted maximal effect
# Method in brief: (§2)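 Cell viability, measured as CellTiter-Glo luminescence, was normalized between DMSO and no-cell wells. The cells had been exposed to 8- or 11-point compound dilutions for 72 hr at 37 degree celsius.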
# MCC-13 = experiment: as above; conditions: MCC and control cell lines, CellTiter-Glo viability, 72 h; series mostly up to 46 µM
# Method in brief: as §2
# MCC-26 = experiment: as above; conditions: MCC and control cell lines, CellTiter-Glo viability, 72 h; series mostly up to 46 µM
# Method in brief: as §2
# MKL-1 = experiment: as above; conditions: MCC and control cell lines, CellTiter-Glo viability, 72 h; series mostly up to 46 µM
# Method in brief: as §2
# MKL-2 = experiment: as above; conditions: MCC and control cell lines, CellTiter-Glo viability, 72 h; series mostly up to 46 µM
# Method in brief: as §2
# NIH3T3 [4] = experiment: as above; conditions: MCC and control cell lines, CellTiter-Glo viability, 72 h; at 44.8 µM (top of the series) unless noted
# Method in brief: as §2
# UISO = experiment: as above; conditions: MCC and control cell lines, CellTiter-Glo viability, 72 h; series mostly up to 46 µM
# Method in brief: as §2
# WaGa = experiment: as above; conditions: MCC and control cell lines, CellTiter-Glo viability, 72 h; series mostly up to 46 µM
# Method in brief: as §2
# C33A = experiment: Primary qHTS to identify gynecologic anti-cancer compounds using libraries of approved drugs and bioactive compounds (AID 1345084); conditions: Gynecologic cancer cell panel viability, ATPlite luminescence, 48 h; series mostly up to 57.5 µM; further: nearly all actives have a fitted effect of over 55% in size
# Method in brief: (§3)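 Five-point cytotoxicity, 48 h drug exposure at 37 C, 5% CO2, on cells seeded 16 h beforehand. ATP content read by ATPlite luminescence.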
# CASKI = experiment: as above; conditions: Gynecologic cancer cell panel viability, ATPlite luminescence, 48 h; series mostly up to 57.5 µM
# Method in brief: as §3
# Es-2 = experiment: as above; conditions: Gynecologic cancer cell panel viability, ATPlite luminescence, 48 h; series mostly up to 57.5 µM
# Method in brief: as §3
# HeLa = experiment: as above; conditions: Gynecologic cancer cell panel viability, ATPlite luminescence, 48 h; series mostly up to 57.5 µM
# Method in brief: as §3
# Hek293T [5] = experiment: as above; conditions: Gynecologic cancer cell panel viability, ATPlite luminescence, 48 h, control line for the selectivity index; series mostly up to 57.5 µM
# Method in brief: as §3
# JEG-3 = experiment: as above; conditions: Gynecologic cancer cell panel viability, ATPlite luminescence, 48 h; series mostly up to 57.5 µM
# Method in brief: as §3
# HEK293T [6] = experiment: qHTS assay to identify novel small-molecules to repurpose for Merkel cell carcinoma treatment (AID 1296009); conditions: MCC and control cell lines, CellTiter-Glo viability, 72 h; series mostly up to 44.8 µM; further: nearly all actives have a fitted effect of over 60% in size; further: potency means the concentration at half of the fitted maximal effect
# Method in brief: as §2
smiles,measurement,setting,value
CC[C@H]1OC(=O)[C@H](C)[C@@H](O[C@H]2C[C@@](C)(OC)[C@@H](O)[C@H](C)O2)[C@H](C)[C@@H](O[C@@H]2O[C@@H](C)C[C@H](N(C)C)[C@@H]2O)[C@](C)(O)C[C@@H](C)C(=O)[C@H](C)[C@@H](O)[C@]1(C)O,max response,CRL-7250,0.799%
same,max response,HEK293,-7.85%
same,outcome,HaCat [1],inactive
same,max response,KB-3-1,5.08%
same,outcome,NIH3T3 [2],inactive
same,outcome,HACAT [3],inactive
same,Potency,MCC-13,inactive
same,Potency,MCC-26,inactive
same,Potency,MKL-1,inactive
same,Potency,MKL-2,inactive
same,outcome,NIH3T3 [4],inactive
same,Potency,UISO,inactive
same,Potency,WaGa,inactive
O=C(Nc1ccc(Oc2ccnc3[nH]ccc23)c(F)c1)c1cccn(-c2ccc(F)cc2)c1=O,max response,CRL-7250,-4.56%
same,max response,HEK293,2.79%
same,max response,HaCat [1],2.4%
same,outcome,HaCat [1],inactive
same,outcome,KB-3-1,inactive
same,outcome,NIH3T3 [2],inactive
same,outcome,HACAT [3],inactive
same,Potency,MCC-13,inactive
same,Potency,MKL-1,inactive
same,Potency,MKL-2,inactive
same,outcome,NIH3T3 [4],inactive
same,Potency,UISO,inactive
same,Potency,WaGa,inactive
same,Potency,C33A,inactive
same,Potency,CASKI,inactive
same,Potency,Es-2,inactive
same,Potency,HeLa,inactive
same,Potency,Hek293T [5],inactive
same,Potency,JEG-3,inactive
CC(Oc1ccc(O)cc1)(P(=O)(O)O)P(=O)(O)O,max response,CRL-7250,3.19%
same,outcome,HEK293,inactive
same,outcome,HaCat [1],inactive
same,max response,KB-3-1,-8.06%
same,max response,NIH3T3 [2],-5.52%
same,outcome,HACAT [3],inactive
same,Potency,HEK293T [6],inactive
same,Potency,MCC-13,inactive
same,Potency,MCC-26,inactive
same,Potency,MKL-1,inactive
same,Potency,MKL-2,inactive
same,Potency,UISO,inactive
same,Potency,WaGa,inactive
O=C(NNC(=O)c1ccc(CNS(=O)(=O)c2ccc(F)c(Cl)c2)cc1)c1ccccc1,outcome,CRL-7250,inactive
same,max response,HEK293,4.45%
same,outcome,HaCat [1],inactive
same,max response,KB-3-1,0.725%
same,outcome,NIH3T3 [2],inactive
same,outcome,HACAT [3],inactive
same,Potency,MCC-13,inactive
same,Potency,MCC-26,inactive
same,Potency,MKL-1,inactive
same,Potency,MKL-2,inactive
same,outcome,NIH3T3 [4],inactive
same,Potency,UISO,inactive
same,Potency,WaGa,inactive
CCCCOc1ccc(C(=O)Nc2ccc(F)cc2F)cc1,max response,CRL-7250,-1.1%
same,outcome,CRL-7250,inactive
same,max response,HEK293,2.49%
same,outcome,HaCat [1],inactive
same,max response,KB-3-1,0.701%
same,max response,NIH3T3 [2],-3.26%
same,outcome,NIH3T3 [2],inactive
same,outcome,HACAT [3],inactive
same,Potency,MCC-13,inactive
same,Potency,MKL-1,inactive
same,Potency,MKL-2,inactive
same,outcome,NIH3T3 [4],inactive
same,Potency,UISO,inactive
same,Potency,WaGa,inactive
same,Potency,C33A,inactive
same,Potency,CASKI,inactive
same,Potency,Es-2,inactive
same,Potency,HeLa,inactive
same,Potency,JEG-3,inactive
OC[C@H]1OC(O)C[C@@H](O)[C@H]1O (stereo not given in full),outcome,CRL-7250,inactive
same,outcome,HEK293,inactive
same,outcome,HaCat [1],inactive
same,max response,KB-3-1,2.18%
same,outcome,NIH3T3 [2],inactive
same,outcome,HACAT [3],inactive
same,Potency,HEK293T [6],inactive
same,Potency,MCC-13,inactive
same,Potency,MCC-26,inactive
same,Potency,MKL-1,inactive
same,Potency,MKL-2,inactive
same,outcome,NIH3T3 [4],inactive
same,Potency,UISO,inactive
same,Potency,WaGa,inactive
CCOC(=O)[C@@H](N)Cc1ccc(-c2cc(O[C@H](c3ccc(Cl)cc3-n3ccc(C)n3)C(F)(F)F)nc(N)n2)cc1,max response,CRL-7250,-8.01%
same,max response,HEK293,-5.12%
same,max response,HaCat [1],1.01%
same,outcome,HaCat [1],inactive
same,max response,KB-3-1,6.69%
same,outcome,HACAT [3],inactive
same,Potency,MCC-13,inactive
same,Potency,MCC-26,inactive
same,Potency,MKL-1,inactive
same,Potency,UISO,inactive
same,Potency,WaGa,inactive
same,Potency,C33A,inactive
same,Potency,CASKI,inactive
same,Potency,Es-2,inactive
same,Potency,HeLa,inactive
same,Potency,Hek293T [5],inactive
same,Potency,JEG-3,inactive
CN1C(C(=O)Nc2ccccn2)=C(O)c2sc(Cl)cc2S1(=O)=O,outcome,CRL-7250,inactive
same,outcome,HEK293,inactive
same,outcome,HaCat [1],inactive
same,max response,KB-3-1,3.99%
same,max response,NIH3T3 [2],-1.3%
same,outcome,HACAT [3],inactive
same,Potency,HEK293T [6],inactive
same,Potency,MCC-13,inactive
same,Potency,MCC-26,inactive
same,Potency,MKL-1,inactive
same,Potency,UISO,inactive
same,Potency,WaGa,inactive
Cc1cc(-c2nnc3n2CCCCC3)c(C)n1-c1ccccc1,max response,CRL-7250,-6.3%
same,max response,HEK293,-6.24%
same,outcome,HaCat [1],inactive
same,max response,KB-3-1,-0.0627%
same,max response,NIH3T3 [2],1.52%
same,outcome,HACAT [3],inactive
same,Potency,MCC-13,inactive
same,Potency,MCC-26,inactive
same,Potency,MKL-1,inactive
same,Potency,MKL-2,20.9 µM (active)
same,Potency,UISO,inactive
Nc1nc2c(c(=O)[nH]1)N(C=O)[C@H](CNc1ccc(C(=O)N[C@@H](CCC(=O)O)C(=O)O)cc1)CN2,max response,CRL-7250,-8.32%
same,max response,HEK293,-23.4%
same,outcome,HaCat [1],inactive
same,max response,KB-3-1,3.69%
same,outcome,NIH3T3 [2],inactive
same,outcome,HACAT [3],inactive
same,Potency,MCC-13,inactive
same,Potency,MCC-26,inactive
same,Potency,MKL-1,inactive
same,Potency,MKL-2,inactive
same,outcome,NIH3T3 [4],inactive
same,Potency,UISO,inactive
same,Potency,WaGa,inactive
CC(=O)C1=C(O)C=C2Oc3c(C(C)=O)c(O)c(C)c(O)c3C2(C)C1=O (stereo not given),outcome,CRL-7250,inactive
same,outcome,HEK293,inactive
same,outcome,HaCat [1],inactive
same,outcome,KB-3-1,inactive
same,outcome,NIH3T3 [2],inactive
same,outcome,HACAT [3],inactive
same,Potency,HEK293T [6],inactive
same,Potency,MCC-13,inactive
same,Potency,MKL-1,inactive
same,Potency,MKL-2,inactive
same,outcome,NIH3T3 [4],inactive
same,Potency,UISO,inactive
same,Potency,WaGa,inactive
Cc1ccc(O)c(C(CCN(C(C)C)C(C)C)c2ccccc2)c1 (stereo not given),outcome,CRL-7250,inactive
same,max response,HEK293,-19.9%
same,outcome,HaCat [1],inactive
same,outcome,KB-3-1,inactive
same,outcome,NIH3T3 [2],inactive
same,outcome,HACAT [3],inactive
same,Potency,MCC-13,inactive
same,Potency,MCC-26,inactive
same,Potency,MKL-1,inactive
same,Potency,MKL-2,inactive
same,outcome,NIH3T3 [4],inactive
same,Potency,UISO,inactive
same,Potency,WaGa,inactive
